From PubChem BioAssay
This is a sample that favours compounds with a hit; in the whole collection about 7.9% have one here.
HT1080-NT tox: qHTS for induction of synthetic lethality in tumor cells producing 2HG: qHTS for the HT-1080-NT fibrosarcoma cell line; HT-1080-NT fibrosarcoma viability, CellTiter-Glo ATP luminescence, 48 h; Potency, µM (titrated, usually from 46.1 µM), without a hit: top-dose activity, negative = less viability, most hits filed as cytotoxic; 360,000 compounds, 1.6% hits; AID 686970, 2013;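 note: NT is the 2HG producing partner of a matched IDH1 knockdown line; 0% = DMSO-treated cells and -100% = media-only wells without cells; nearly all actives have a fitted effect of over 55% in size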
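Toxicity toward the 2HG-producing NT line was scored as %Activity, normalised to DMSO and no-cell wells, from CellTiter-Glo luminescence after 48 hours' treatment.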
KB-V1 MDR tox: qHTS assay for MDR1-selective chemotherapeutics: Primary screen using the drug-selected MDR subline cells KB-V1 | KB-V1 MDR cells viability, CellTiter-Glo, 72 h | Potency, µM (highest dose often 46.1 µM), usual class: cytotoxic | 400,000 compounds, 3.4% hits | AID 1347076, 2019; note: % is set by controls: 0 for no effect and ±100 for the full control effect; nearly all actives have a fitted effect of over 60% in size
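KB-V1 MDR subline cells in DMEM (phenol-red free, 10% FBS) exposed to compounds in qHTS concentration series for 72 h at 37 degrees C. Viability read by CellTiter-Glo luminescence; concentration-effect curves fitted after normalization and correction.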
HT1080 IDH1KD tx: qHTS for induction of synthetic lethality in tumor cells producing 2HG: qHTS for the HT-1080-IDH1KD cell line; Potency, µM (doses to about 46.1 µM), without a hit: at the highest dose activity, negative = toxicity, actives largely listed as cytotoxic; 360,000 compounds, 2% hits; HT-1080 IDH1 knockdown viability, ATP luminescence, 48 h;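 note: 0% = DMSO wells and -100% = cell-free medium wells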
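Knockdown cells (IDH1KD HT-1080) received compounds 2 h after plating at 750 cells/well and were kept 48 h at 37 °C in 5% FBS RPMI. A CellTiter-Glo luminescence read gave % activity for curve fitting.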
SW480 rerep: A quantitative high throughput screen for small molecules that induce DNA re-replication in SW480 colon adenocarcinoma cells. Potency, µM (doses to about 46.1 µM), without a hit: at the top dose re-replication activation, hits mostly activators. AID 624297, 2012. 340,000 compounds, 1.8% hits. SW480 DNA re-replication, Hoechst DNA content imaging, 48 h; note: % of control where 0% means no effect; nearly all actives have a fitted effect of over 55% in size
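Image-based read-out: total Hoechst fluorescence of nuclei (405 nm excitation, 500-530 nm emission), with hits raising the fraction of high-intensity nuclei. SW480 colon cells incubated 48 hr with compounds at 37 C.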
KB-3-1 cytotox: qHTS assay for MDR1-selective chemotherapeutics: Primary screen using the parental adenocarcinoma cell KB-3-1 | KB-3-1 viability, CellTiter-Glo ATP luminescence, 72 h | Potency, µM (doses to about 46.1 µM), hits mostly cytotoxic | 400,000 compounds, 1.4% hits | AID 1347075, 2019; note: % is set by controls: 0 for no effect and ±100 for the full control effect; nearly all actives have a fitted effect of over 60% in size
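Cytotoxicity in the drug-sensitive parental line KB-3-1 was scored as loss of CellTiter-Glo luminescence following 72 h incubation with compound. Values come from curve fitting of normalized concentration-response data.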
MCF10A rerep: A quantitative high throughput screen for small molecules that induce DNA re-replication in MCF 10a normal breast cells. Potency, µM (highest dose often 46.1 µM), for the others: at the highest dose activity, positive = re-replication, actives largely listed as activators. 350,000 compounds, 2.9% hits. MCF 10A DNA re-replication, Hoechst nuclear intensity, 48 h; note: % of control where 0% means no effect; nearly all actives have a fitted effect of over 50% in size
Numbers without * were called inactive; i = inactive; ? = inconclusive; · = not tested or not shown; ! = repeats disagree; [ ] = dose if it differs, or a comment. Calls come from the whole dose curve; as a rule, active = well fitted curve in the direction sought with a large enough effect; inconclusive = small, poorly fitted or top-dose-only effect, or another doubt; inactive = no such curve, though single readings can be large; an effect the other way counts as inactive or inconclusive. Potency is the fitted concentration of half-maximal effect.

SMILES	HT1080-NT tox	KB-V1 MDR tox	HT1080 IDH1KD tx	SW480 rerep	KB-3-1 cytotox	MCF10A rerep
Cc1ccc2nc3c(cc(C(=O)NCc4ccco4)c(=N)n3C(C)C)c(=O)n2c1	·	i	·	·	i	·
CCN(CC)CCn1c(=S)[nH]c2cc(Cl)ccc2c1=O	18µM*	i	?	16%	i	?
COc1ccc(-c2oc3cc(O)c(OC)c(O)c3c(=O)c2OC)cc1	?	?	21µM*	?	?	5.2µM*
COc1ccc2nc(C)cc(SCC(=O)N/N=C/c3ccc(O)cc3O)c2c1	?	i	?	?	i	6.5µM*
CC(CC(=O)c1cccs1)CC(=O)c1cccs1	4%	i	-10%	16µM*	i	18µM*
N#C/C(=C\c1cccc(Oc2ccc(C(F)(F)F)cc2[N+](=O)[O-])c1)c1nc2ccccc2[nH]1	12%	i	15%	4%	i	18µM*
Cc1ccc(O)c(Nc2nc(-c3ccccc3)nc3ccccc23)c1	-5%	i	-5%	11%	i	?
C[n+]1ccccc1/C=N/O	41%	i	-2%	-9%	i	3%
CCCOc1ccc(F)cc1-c1cc(C(=O)NCc2cccc(C(F)(F)F)c2)[nH]n1	?	i	?	·	i	·
CN1C(=O)C2(NCCc3c2[nH]c2ccccc32)c2ccccc21 (configuration not stated)	-12%	i	-3%	-5%	i	2%
CC1CCN(C(=O)CSc2nc(-c3ccc(F)cc3)cc(C(F)(F)F)n2)CC1	·	?	·	·	i	·
CCc1ccc(CN(Cc2cccnc2)C(=O)/C=C/c2ccc(OC)cc2)cc1	?	?	?	16%	i	18µM*
C(=N\Nc1nncc2ccccc12)/c1ccccn1	?	i	5.2µM*	2.6µM*	?	?
Cc1cccc(NC(=O)CSc2nc(NS(=O)(=O)c3ccccc3)cc(=O)[nH]2)c1	-1%	i	1%	6%	i	-1%
O=C(Nc1ccc(N2CCN(C(=O)c3cccs3)CC2)cc1)c1cccc(F)c1	-29%	?	?	?	18µM*	?
Cc1cc(C)c2c(c1)cc(C)c1nnc(SCC(=O)Nc3ccc(S(=O)(=O)N4CCCCC4)cc3)n12	-8%	18µM*	-16%	9%	i	-3%
Oc1c(Cl)cc(Cl)cc1/C=N/c1nc(-c2ccc(Cl)cc2)cs1	-1%	i	-4%	13%	i	?
COC(=O)c1sc(=S)n(-c2cc(F)ccc2F)c1N	-18%	i	-17%	-6%	i	-1%
CCCCCCSc1cc(-c2nc3ccc(Cl)cn3c2NC2CCCCC2)ccc1OC	14%	i	9%	2%	i	-5%
N#CCCN(Cc1cccnc1)S(=O)(=O)c1ccc2ccccc2c1	1%	23µM*	1%	-4%	i	-3%
N#Cc1c(-c2ccc3c(c2)OCO3)ccn2nc(-c3cccc(C(F)(F)F)c3)nc12	?	i	?	?	i	?
COc1cc(NC(=O)c2cc(-c3ccc4c(c3)OCO4)on2)cc(OC)c1OC	8.2µM*	?	5.8µM*	-25%	i	19%
CCOC(=O)CN1C=C(c2ccc3ccccc3n2)C(C[N+](=O)[O-])c2ccccc21 (configuration not stated)	-1%	i	-2%	?	i	16µM*
COc1ccc(-c2nc(SC(C)C(=O)NCC3CCCO3)n[nH]2)cc1 (configuration not stated)	?	i	?	16µM*	?	13µM*
Cc1ccccc1C(=O)NNc1ccc(-c2csnn2)cc1	?	i	8.2µM*	3%	i	18µM*
SMILES	HT1080-NT tox	KB-V1 MDR tox	HT1080 IDH1KD tx	SW480 rerep	KB-3-1 cytotox	MCF10A rerep
COc1ccccc1OCCCn1cc(C#N)c2ccccc21	0%	5.2µM*	0%	-2%	12µM*	10%
Cc1ccc(-c2nn(Cc3ccccc3)cc2/C=C/C(=O)O)cc1C	-7%	i	-7%	1%	i	4%
Fc1ccc(-c2cn3cc(C(F)(F)F)cc(Cl)c3n2)cc1	-11%	i	-15%	?	i	?
COc1cc(OC)cc(C2=Cc3ccccc3C(CC(C)=O)N2c2ccc(-c3cncnc3)cc2)c1 (configuration not stated)	19%	?	3%	·	23µM*	·
O=C(NCCOc1ccccc1)c1ccccc1Cl	6%	?	13%	1%	i	-2%
COc1ccc(C2/C(=C(/O)c3ccccc3)C(=O)C(=O)N2C)cc1 (configuration not stated)	-4%	i	-3%	-4%	i	7%
Cc1cccc(Cc2c(C)nc3nc(SCC(=O)NCc4ccccc4)nn3c2C)c1	·	i	·	·	15µM*	·
Cc1cccc(-n2nnc(C(=O)NCc3ccc4c(c3)OCO4)c2N)c1	3%	?	3%	-2%	i	23%
COc1ccc(CCNC(=O)c2c(O)nc3c(C)cccn3c2=O)cc1OC	·	6.5µM*	·	·	i	·
CCCN1C2CCCC1CC(NC(=O)Nc1cccc(C(C)=O)c1)C2 (configuration not stated)	13%	i	12%	0%	i	5%
CC(=O)Nc1cc(C(=O)N2CCN(C)CC2)ccc1S(=O)(=O)c1ccc(C)cc1	0%[9.24 µM]	i	0%	28%	i	1%
Cc1cc(/C=C/c2ccnc3ccccc23)ccc1N	·	23µM*	·	·	?	·
Cc1cc(-c2ccccc2)n(-c2ccc(C(=O)N3CCN(c4ncccn4)CC3)cc2)n1	-4%	2.9µM*	0%	20%	?	28%
